Sampled rows, rich in hits. Any-hit rate of the full collection: about 7.5%.
ELG1 DNA repair: blocks ELG1-dependent DNA repair in HEK293T cells | Potency, µM (doses to about 46.1 µM), for the others: at the highest dose activity change, negative = inhibition, actives largely listed as inhibitors | 330,000 tested, 2.3% active | HEK293T ELG1-luciferase reporter, luminescence, 16 h; DNA damage induced by 5-fluorouridine | AID 504467; also: potency is read from the fitted curve at half-maximal effect; nearly all actives have a fitted effect of over 55% in size
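DMSO vehicle served as the neutral condition. Each well held 2,000 cells given 5-fluorouridine plus compound; after 16 hr at 37 °C/5% CO2, ONE-Glo was added and luciferase measured 30 min later.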
TSHR antag: antagonists of human thyroid stimulating hormone receptor. 330,000 tested, 0.2% active. P16473. TSHR-expressing cells, TSH-stimulated cAMP HTRF, 2 h; hits give low values. activity change, negative = inhibition, % at 11.5 µM;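 active = activity change below a set negative limit, meaning inhibition stronger than a set level, cut at about -70% in these data; inconclusive = activity change between two set negative limits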
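Inhibition of cAMP made by TSHR-expressing cells under TSH stimulation (4nM final, EC80; 2 h, 37 deg C) is quantified with a one-step lysis HTRF kit, anti-cAMP cryptate versus cAMP-d2.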
RORgamma inh: ROR gamma (mouse) transcription inhibition; P51450; AID 2551; 310,000 tested, 5.4% active; Potency, µM (top dose mostly 53.6 µM), inactives show at the highest dose activity change, negative = inhibition, usual class: inhibitors; Drosophila S2 Gal4-RORgamma UAS-luciferase reporter, 20 h; also: potency is read from the fitted curve at half-maximal effect; nearly all actives have a fitted effect of over 60% in size
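ROR gamma transcriptional activity was tracked as Gal4-UAS luciferase output in stably transfected Drosophila Schneider cells, with compound added 1 hr before 700 uM copper sulfate induction and a 20 hr ambient-temperature incubation.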
Gal4-VP16 FLuc: inhibits Gal4-VP16 luciferase reporter, ROR gamma counter-screen; Drosophila S2 Gal4-VP16 UAS-luciferase, luminescence, 20 h; Potency, µM (series often up to 53.6 µM), inactives show at the top dose activity, negative = inhibition, usual class: inhibitors; 310,000 tested, 3.5% active;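 also: Gal4-VP16 expression switched on by copper sulfate through the metallothionein promoter; potency is read from the fitted curve at half-maximal effect; nearly all actives have a fitted effect of over 50% in size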
B2AR arrestin: agonists driving beta-arrestin recruitment to human beta2-adrenergic receptor; Potency, µM (top dose mostly 46.1 µM), for the others: at the top dose activation, most hits filed as activators; P07550; 330,000 tested, 0.02% active; AID 492947; beta-arrestin recruitment to beta2AR, cell-based reporter;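 also: potency is read from the fitted curve at half-maximal effect; 0% = DMSO controls and full agonism = EC100 isoproterenol or metaproterenol; nearly all actives have a fitted effect of over 65% in size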
Target sequence (P07550 whole entry, looked up): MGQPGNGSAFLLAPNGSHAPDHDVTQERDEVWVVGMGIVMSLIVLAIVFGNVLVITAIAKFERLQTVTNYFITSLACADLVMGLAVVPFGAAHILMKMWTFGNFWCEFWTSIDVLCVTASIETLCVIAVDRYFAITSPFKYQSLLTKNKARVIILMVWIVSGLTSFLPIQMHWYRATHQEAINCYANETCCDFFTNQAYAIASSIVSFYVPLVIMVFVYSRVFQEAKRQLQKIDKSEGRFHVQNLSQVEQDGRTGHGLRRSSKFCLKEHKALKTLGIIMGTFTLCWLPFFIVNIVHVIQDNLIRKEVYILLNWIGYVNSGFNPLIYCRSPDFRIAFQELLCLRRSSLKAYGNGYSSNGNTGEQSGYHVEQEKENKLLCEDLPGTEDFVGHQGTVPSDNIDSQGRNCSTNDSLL
* hit, by the source's call; ? = inconclusive; nt = no result given; [ ] = dose if it differs, or a comment. Unless noted, calls follow the shape of the dose curve; as a rule, active = well fitted curve in the direction sought with a large enough effect; inconclusive = small, poorly fitted or top-dose-only effect, or another doubt; inactive = no such curve, though single readings can be large; an effect the other way counts as inactive or inconclusive. Unless noted, % is scaled to controls: 0 for no effect and ±100 for the full control effect.

SMILES | ELG1 DNA repair | TSHR antag | RORgamma inh | Gal4-VP16 FLuc | B2AR arrestin
CCOC(=O)N1CCN(C(=O)CSc2nc3c([nH]c4ccccc43)c(=O)n2CCOC)CC1 | 7.3µM* | -3.1 | -7.4% | -6.0% | 0.3%
COc1ccc(C2(C)NC(=O)N(CC(=O)Nc3ccc(-c4nc5ccc(C)cc5s4)cc3)C2=O)cc1 (stereo not given) | ? | -6.5 | -13.9% | -9.3% | -0.8%
C/C(CC(=O)Nc1cc(C)ccn1)=N\NC(=O)c1ccccc1C | ? | -2.9 | 8.91µM* | ? | -0.8%
S=C(Nc1cccc(Cl)c1)NC1CC2CCCC(C1)N2C1CCCC1 (stereo not given) | 8.5% | 13.2 | 0.1% | 4.2% | 0.3%
Cc1ccc(-n2c(C)cc(/C=N/NC(N)=S)c2C)cc1 | ? | -13.5 | 2.82µM* | 4.47µM* | 3.0%
NC(=S)N/N=C/c1ccc(/C=N/NC(N)=S)cc1 | 12.3% | -1.4 | -15.6% | -6.0% | 0.1%
Fc1cccc(-c2cc3nc(-c4ccccc4)cc(N4CCC5(CC4)OCCO5)n3n2)c1 | 23.1µM* | -10.1 | 18.9% | -8.6% | 0.2%
CC(C)n1nc(C(=O)Nc2ccc3c(c2)OCO3)c2ccccc2c1=O | ? | 2.3 | nt | nt | 0.1%
CC(=O)N[C@H](C(=O)N[C@@H](C)C(=O)N[C@H](C#N)CC(=O)O)C(C)C | nt | 21.8 | nt | nt | -0.1%
O=C(Nc1ncccn1)c1cc([N+](=O)[O-])cc([N+](=O)[O-])c1 | 1.5% | -1.7 | -18.1% | -6.5% | -0.6%
O=C1OCC2=C1C(c1ccc3c(c1)OCO3)Sc1ccccc1N2 (stereo not given) | -3.2% | 2.7 | -22.8% | 14.1µM* | -0.4%
O=C(/C=C/c1cccc(Cl)c1)c1ccc([N+](=O)[O-])o1 | 7.3µM* | -80.9* | nt | nt | -0.2%
O=C(O)c1cccc(NC(=O)c2ccc3c(c2)C(=O)N(CC2CCCO2)C3=O)c1 (stereo not given) | -1.6% | 3.3 | 0.562µM* | -29.9% | -0.2%
O=C(c1cnc(N2CCN(c3ccccn3)CC2)c2ccccc12)N1CCN(c2cccc(Cl)c2)CC1 | 4.61µM* | -39.0 | ? | 1.58µM* | 0.0%
CCOC(=O)c1c(NC(=O)CNC2CCCCC2)sc(C)c1C | ? | 26.6 | 1.41µM* | -12.4% | -0.2%
COc1ccc(Cl)cc1NC(=O)CSC1=NN2CCCC(=O)N=C2S1 | -22.3% | -5.6 | ? | ? | -0.2%
O=C(c1cc(-c2ccc(Br)cc2)on1)N1CCCCCC1 | ? | -10.7 | -0.6% | ? | -0.2%
Nc1c(-c2cccs2)cnc2c(-c3ccc(F)cc3)cnn12 | ? | -18.9 | ? | -20.0% | 0.5%
O=C1c2ccccc2C(=O)N1CCCCN(C(=O)c1cc([N+](=O)[O-])cc([N+](=O)[O-])c1)c1ccc(Cl)cc1 | -24.0% | -7.1 | 24.7% | -7.1% | -0.2%
COc1ccc(NC(=S)N(CCO)Cc2ccccc2)cc1 | 13.8% | 4.3 | -14.8% | -7.6% | -0.2%
CC(C)=CCC/C(C)=C/CO/N=C1/C[C@@H](O)[C@@H](O)[C@@H]2[C@@H]3C(=O)N(C[C@@H]4CCCO4)C(=O)[C@H]3CC[C@H]12 | nt | nt | 5.2%[10 µM] | -23.4%[10 µM] | nt
COC(=O)c1c(C(=O)OC)c2cc(C(=O)c3ccccc3)ccn2c1Cl | 25.9µM* | 4.3 | ? | -1.2% | -0.6%
Nc1nc(CN2CCC(Cc3ccccc3)CC2)nc(Nc2ccccc2)n1 | -19.7% | -3.7 | 10µM* | -26.1% | 0.1%
S=c1[nH]nc(-c2ccc(Cl)cc2Cl)n1-c1ccccc1 | ? | 5.0 | 11.2%[1.91 µM] | ? | 0.4%
O=C(CCN1CCCCC1)c1ccccc1 | 19.1% | 25.4 | 7.4% | -0.3% | 0.1%
SMILES | ELG1 DNA repair | TSHR antag | RORgamma inh | Gal4-VP16 FLuc | B2AR arrestin
O=C(Nc1cccc(Cl)c1)c1ccc(S(=O)(=O)NCC2CCCO2)cc1 (stereo not given) | -17.9% | -17.0 | 42.0% | -1.2% | -0.9%
CCC(C)COC(=O)C(C#N)c1nc2ccccc2nc1N1CCCCC1 (stereo not given) | -12.6% | -10.7 | 5.01µM* | 2.6% | 0.4%
Cc1cccc(-c2nc3ccccc3c(=O)n2N)c1 | -2.3% | -9.8 | 5.9% | 3.0% | -0.1%
CC(=O)CCC(=O)O | nt | nt | 8.1%[10 µM] | 5.4% | nt
O=C(Nc1ccccc1Cl)N1CCN(c2ccc3nnc(-c4ccc(F)cc4)n3n2)CC1 | 20.6µM* | 5.7 | 37.5% | -11.0% | 0.2%
O=C(/C=C1\C(=O)Nc2ccccc21)/C=C1\C(=O)Nc2ccccc21 | 11.3% | 0.9 | 12.6µM* | 10µM* | 3.5%
CCOc1ncccc1C(=O)Nc1cccc(S(=O)(=O)N2CCCCC2)c1 | 11.2µM* | -5.5 | nt | nt | -0.3%
O=C1OC(CO)C(O)C(O)C1O (stereo not given) | nt | nt | -1.0% | 0.8% | nt
Cc1ccc(/C=N/NC(=O)c2nnn(-c3nonc3N)c2C(C)C)o1 | 6.1% | -6.8 | ? | -28.8% | 0.3%
